# Measured values taken from paper PMC4336329 (PLoS ONE, 2015).
# Screen size: about 310,000 compounds; about 14,000 (4.5%) showed an effect of 50% or more. Effects have a minus sign here. The sample as a whole holds a higher share of strong results than the screen did.
# Target: human ether-à-go-go-related gene (hERG) potassium channel (human, UniProt Q12809)
# Experiment: primary screen, population patch clamp on CHO cells stably expressing hERG; higher = less effect of the substance
# 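Note: peak tail current of the secondary pulse compared with the same well before compound.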
# human ether-à-go-go-related gene (hERG) potassium channel, sequence (Q12809 whole entry, looked up): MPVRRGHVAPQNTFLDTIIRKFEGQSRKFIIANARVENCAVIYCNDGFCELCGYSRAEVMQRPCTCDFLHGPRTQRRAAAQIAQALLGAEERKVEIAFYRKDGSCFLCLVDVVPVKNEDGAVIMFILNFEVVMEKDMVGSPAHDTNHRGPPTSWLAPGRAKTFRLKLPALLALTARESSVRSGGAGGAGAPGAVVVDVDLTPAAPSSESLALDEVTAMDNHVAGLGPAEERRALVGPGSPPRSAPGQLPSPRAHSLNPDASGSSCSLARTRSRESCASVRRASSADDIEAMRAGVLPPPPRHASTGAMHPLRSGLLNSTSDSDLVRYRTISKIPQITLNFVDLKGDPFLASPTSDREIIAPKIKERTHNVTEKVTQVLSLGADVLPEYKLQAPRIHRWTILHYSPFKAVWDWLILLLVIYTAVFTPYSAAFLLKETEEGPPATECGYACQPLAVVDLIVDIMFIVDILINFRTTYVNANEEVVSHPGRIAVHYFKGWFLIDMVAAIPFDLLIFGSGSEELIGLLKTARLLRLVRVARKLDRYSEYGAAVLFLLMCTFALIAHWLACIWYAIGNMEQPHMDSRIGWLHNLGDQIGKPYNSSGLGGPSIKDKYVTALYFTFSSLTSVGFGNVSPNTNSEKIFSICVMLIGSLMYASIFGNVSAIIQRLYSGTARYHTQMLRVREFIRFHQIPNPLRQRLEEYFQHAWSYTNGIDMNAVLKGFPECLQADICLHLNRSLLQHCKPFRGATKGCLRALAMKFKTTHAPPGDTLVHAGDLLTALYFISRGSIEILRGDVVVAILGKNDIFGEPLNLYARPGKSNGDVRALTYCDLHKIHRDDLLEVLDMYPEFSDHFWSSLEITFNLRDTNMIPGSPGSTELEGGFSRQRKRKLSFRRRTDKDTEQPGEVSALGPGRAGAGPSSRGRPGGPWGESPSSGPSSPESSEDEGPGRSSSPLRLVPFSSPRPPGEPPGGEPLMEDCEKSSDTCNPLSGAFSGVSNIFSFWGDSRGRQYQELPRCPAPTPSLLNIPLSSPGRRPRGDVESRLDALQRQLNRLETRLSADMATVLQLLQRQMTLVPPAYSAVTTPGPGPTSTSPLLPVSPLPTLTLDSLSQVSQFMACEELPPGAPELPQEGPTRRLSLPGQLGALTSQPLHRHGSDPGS
row,SMILES,"hERG current change (%, negative = inhibition) at 10uM [%]"
1,COc1ccc(-c2csc(N(C)C(=O)c3cccs3)n2)cc1,-0.276
2,CCOC(=O)C1(CCOC)CCN(Cc2nc(C(C)C)cs2)CC1,41
3,Cc1ccccc1CSCCNC(=O)CSCc1ccc([N+](=O)[O-])cc1,-51.3
4,CCCCn1c2c(c(=N)c3ccccc31)CCC2.I,-50.3
5,COc1ccc(N(CC(=O)Nc2ccccc2F)S(=O)(=O)c2ccc(OC)c(OC)c2)cc1,-24.2
6,O=C(NCc1ccc2c(c1)OCO2)C1CC(=O)N(CCc2ccc(Cl)cc2)C1 (stereo not drawn),-54.1
7,O=C(c1cc2ccccc2o1)N1CCN(c2cccc(Cl)c2)CC1,-16.3
8,Cc1cc(C)n(-c2ccc(C(=O)N3CCc4ccccc43)cc2)n1,-3.89
9,CNC(=O)c1[nH]cnc1C(=O)N[C@@H](CC(C)C)C(=O)OCc1ccccc1,-58.2
10,COc1ccccc1-c1oc2ccccc2c1C#CCCCCO,22.6
11,Nc1nc(N2CCN(Cc3ccccc3)CC2)n[nH]1,24.7
12,O=C(c1ccc(Cl)nc1)N1CCN(C/C=C/c2ccccc2)CC1,-44.1
13,Cn1c(=O)c2c([nH]c(=S)n2Cc2ccc(Cl)cc2)n(C)c1=O,17
14,COc1cccc(CNc2nc3nc(C)cc(C)n3n2)c1,-15.6
15,COc1ccc(CC(=O)Nc2nc3ccccc3s2)cc1S(=O)(=O)N1CCOCC1,-65.9
16,Cc1cc(Cl)cc(C)c1OCCCCCn1ccnc1,-28.1
17,O=C(Nc1ccccc1N1CCN(C(=O)c2ccc(Cl)cc2)CC1)c1cc2ccccc2o1,-2.33
18,CCCN(CCC)C(=O)C1CCC(CNS(=O)(=O)c2cccc3nsnc23)CC1 (stereo not drawn),-69.5
19,CN1CCC(N(C)C(=O)c2ccccc2Nc2ccc(SC(F)F)cc2)CC1,-62.2
20,Cc1cccc(NC(=O)C(Cc2ccccc2)n2cccc2)c1 (stereo not drawn),-51.2
21,Cc1cccc(C)c1NC(=O)CSc1nnnn1C,-1.61

row,SMILES,"hERG current change (%, negative = inhibition) at 10uM [%]"
1,COc1cccc(CC(=O)NC2CCCN(Cc3ccc(Cl)cc3)C2)c1 (stereo not drawn),-26.3
2,CC(NC(=O)C1CCN(C(=O)[C@@H]2Cc3ccccc3CN2C(=O)OC(C)(C)C)CC1)c1ccccc1 (stereo partly drawn),14
3,CCOC(=O)c1ccccc1NC(=O)COc1cc(=O)n(CC)c2ccccc12,5.47
4,COC(=O)c1cc(S(=O)(=O)NCC2CCN(Cc3ccc(C)cc3)CC2)c[nH]1,-73.8
5,C[C@H](NC(=O)c1ccco1)C(=O)NC1CCCCCC1,-0.515
6,O=C(Cn1cc(C(=O)C2CC2)c2ccccc21)Nc1ccc(F)cc1,-20.5
7,COc1ccc(C(=O)CSc2ccc3nnc(-c4cccnc4)n3n2)cc1,-70.3
8,COc1ccc(N2CCN(C(=O)C(OC(C)=O)c3ccccc3)CC2)cc1 (stereo not drawn),-0.89
9,O=C1Cc2cc(NS(=O)(=O)c3cc(F)ccc3F)cc3c2N1CCC3,-2.87
10,COc1ccc(CC(=O)Nc2c3c(nn2-c2cccc(Cl)c2)CS(=O)(=O)C3)cc1,-51.7
11,Cl.O=C(CNCCO)N1CCc2ccccc21,-5.27
12,Cc1ccc(NS(=O)(=O)c2cccc(C(=O)NCC3CCCO3)c2)cc1 (stereo not drawn),-10
13,CCCCn1c(SCC(=O)NC(C)CC)nc2ccc(N3CCOCC3)cc2c1=O (stereo not drawn),-12.8
14,COc1ccccc1CCC(=O)Nc1cc(S(=O)(=O)N2CCCCC2)ccc1N1CCN(C)CC1,-26.5
15,Cc1cc(C(=O)N2CCN(C/C=C/c3ccccc3)CC2)no1,-14.5
16,Cc1nn(C(C)C(=O)NCCCc2ccccc2)c(=O)c2nn(-c3ccccc3)c(C)c12 (stereo not drawn),-20
17,O=C(COC(=O)/C=C/c1cccc(F)c1)Nc1ccc2[nH]c(=O)[nH]c2c1,9.96
18,C=CCn1c(SC)nc2sc3c(c2c1=O)CCc1ccccc1-3,10.3
19,CN(C)CCn1c2c(c(SCC(=O)Nc3ccc4c(c3)OCCO4)nc1=O)CCCC2,-14.8
20,O=C(c1ccccc1)N1CCN(C(=O)c2cc3nc(-c4ccccc4)cc(C(F)(F)F)n3n2)CC1,-51.1
21,O=C(NCc1cccs1)C1CCN(S(=O)(=O)c2ccc(Br)s2)CC1,-14.8

row,SMILES,"hERG current change (%, negative = inhibition) at 10uM [%]"
1,CC(Sc1nncn1C)C(=O)Nc1ccc(S(N)(=O)=O)cc1 (stereo not drawn),15.7
2,COc1ccc(-c2nc(Cn3c(SCc4ccccc4F)nc4ccncc43)c(C)o2)cc1,4.5
3,CCn1c(SCC(=O)Nc2cc(C)nn2-c2ccccc2)nnc1-c1cccs1,-12.9
4,COc1ccc(NC(=O)NNC(=O)c2ccccc2-n2cccc2)cc1OC,25.4
5,Cc1ccc(CNC(=O)C2CCN(C(=O)Nc3ccccc3)CC2)cc1,-16.3
6,Cc1ccc(Nc2c([N+](=O)[O-])cc(C(=O)N3CC(=O)Nc4ccccc43)cc2[N+](=O)[O-])c(C)c1,15.2
7,Cn1c(=O)c2c(nc(CN3CCCCC3)n2CCCc2ccccc2)n(C)c1=O,-29.1
8,CC(C)(C)CN1CCNC(=O)C1CC(=O)NCCN1CCCc2ccccc21 (stereo not drawn),0.68
9,COc1ccccc1CCNS(=O)(=O)c1cn(C)nc1C,1.14
10,CCC1CCCCN1C(=O)c1ccc2c(c1)C(=O)N(c1ccc(C)cc1)C2=O (stereo not drawn),-8.83
11,CCC/C(=N\NC(=O)C1CC1)c1ccc(Br)cc1,11.9
12,CCc1ccc(-c2cc(C)no2)cc1S(=O)(=O)N1CCC(C)CC1,-15.8
13,C=C(C)Cn1c(SCCN2CCOCC2)nc2c1c(=O)[nH]c(=O)n2C,-4.61
14,CSc1cc(C)[nH]c(=O)n1,7.05
15,COc1ccc2c(c1OC)C(=O)N(c1ccc(O)cc1)C2=O,13.4
16,O=C(NCCCNC(=O)c1ccc(F)cc1)c1ccc(F)cc1,7.81
17,COc1cccc(NC(C)=[N+](C)CCNS(=O)(=O)c2ccc(Cl)cc2)c1.[I-],-64.4
18,Cc1nn(C)cc1NC(=O)c1cc2nc(-c3ccco3)cc(C(F)(F)F)n2n1,4.66
19,COc1ccc(NC(=S)NC2CC3CCCC(C2)N3C2CC2)cc1 (stereo not drawn),-41.3
20,COCCCN(C(=O)c1ccccc1)c1nc(-c2ccc(OC)cc2)cs1,18.3
21,Cc1cc(C)nc(/N=C(\N)Nc2ccc(C)c([N+](=O)[O-])c2)n1,-5.32

row,SMILES,"hERG current change (%, negative = inhibition) at 10uM [%]"
1,CN1CCN(Cc2nc(N)nc(Nc3ccc4c(c3)OCCO4)n2)CC1,-26.1
2,Cn1c(=O)c2c(nc(NCc3ccc4c(c3)OCO4)n2C)n(C)c1=O,-13.1
3,COc1cccc(CNCCO)c1OCc1ccc(Cl)cc1.Cl,-18
4,COc1ccc2c(c1OC)CN1CCc3cc4c(cc3[C@H]1C2)OCO4,-1.81
5,O=C(c1cc2cc(Br)ccc2[nH]1)N1CCc2ccccc21,14
6,CCOc1ccc(S(=O)(=O)N2CCOCC2)cc1[N+](=O)[O-],-52.2
7,CCC1Nc2ncnc(N3CCN(c4ccccn4)CC3)c2N(Cc2ccc(Cl)cc2)C1=O.O=C(O)C(F)(F)F (stereo not drawn),-73.8
8,CCCn1c2ccccc2c2cnn(CC(=O)N3CCN(C4CCCCC4)CC3)c(=O)c21,-72.6
9,Cc1cc(N2CCN(c3ccccc3)CC2)n2c(n1)nc1ccccc12,-68.7
10,O=S(=O)(NCCc1ccc(F)cc1)c1cccc2cccnc12,-0.538
11,Cc1nnc(NC(=O)CCSc2ccccc2)s1,1.73
12,OC(CN1CCC(Cc2ccccc2)CC1)C(F)(F)F (stereo not drawn),5.97
13,COc1ccc(N2CCN(C(CNS(=O)(=O)c3ccccc3)c3ccccc3)CC2)cc1 (stereo not drawn),-22.5
14,c1ccc(-c2ccccc2OCCCCn2ccnc2)cc1,-26.4
15,O=C(C1=C[C@@H](c2coc3ccccc3c2=O)C[C@@H](OCc2ccc(CO)cc2)O1)N1CCOCC1,-24.7
16,O=C(CSc1nc2cc(Cl)ccc2c(=O)n1Cc1ccco1)Nc1ccc(S(=O)(=O)N2CCOCC2)cc1,-13.6
17,Cc1ccc(S(=O)(=O)c2c(C)nn(C(C)(C)C)c2OC(=O)C(C)(C)C)cc1,15.6
18,COc1ccccc1N1CCN(C(CNS(=O)(=O)c2cc(F)ccc2F)c2cccnc2)CC1 (stereo not drawn),-35
19,COC(=O)c1[nH]c2cccc(OC)c2c1NC(=O)C(C)N1CCC(C)CC1 (stereo not drawn),-21.6
20,CCc1ccccc1N(CC(=O)N1CCCCC1)S(=O)(=O)c1ccccc1,10.6
21,CCN(CC)c1ccc(N)cc1S(=O)(=O)Nc1ccc(OC)cc1,-4.91
